Of roughly 7,900 targets only a part is listed; those with a hit were picked by preference. About 0.6% of all pairs of compound and target were hits. Values without a mark were called inactive.
Experiments:
Assay in all cases: log2 fold change, soluble protein after heating vs DMSO (PISA); higher = thermal stabilisation; K562 cells, 10 uM, 30 min; active = over 0.2 and 3.5 SD of the protein, either way, in both replicates (recomputed)
erlotinib = compound: C#Cc1cccc(Nc2ncnc3cc(OCCOC)c(OCCOC)cc23)c1 [erlotinib]
Method in brief: (§1)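 For each measurement, 10 μM compound was applied for 30 min to K562 cells at 2×10^6 cells/mL. Aliquots were heated for 3 min across 48°C-58°C, pooled, and extracted in PBS with 0.5% NP-40 at 4°C; the supernatant after 21,000xg for 90 min was soluble protein. This was quantified by TMTpro 16plex LC-MS/MS with channel sums equalised, and thermal stability was reported relative to control samples from duplicates, on a log2 fold-change scale.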

[1] = compound: C/C(=N\NC(=O)C1=CC(=CC=C1)S(=O)(=O)N2CCOCC2)/C3=C(C=CC(=C3)Cl)O
Method in brief: as §1

[2] = compound: C1=CC(=C(C=C1Cl)C2=NC3=NC=CN=C3C(=N2)NC4=CC=NC=C4)F
Method in brief: as §1

[3] = compound: C1=CC(=CC=C1C2=NC3=C(N2)C=C(C=C3)C(=O)N)OC4=CC=C(C=C4)Cl
Method in brief: as §1

[4] = compound: C1=CC2=C(C=CC(=C2)/C=C\3/C(=O)NC(=NCC4=CC=CS4)S3)N=C1
Method in brief: as §1

[5] = compound: C1=CC2=NC=CN=C2C=C1/C=C/3\C(=O)NC(=O)S3
Method in brief: as §1

[6] = compound: C1=CC=C(C=C1)C2=NC(=C(N2)C3=CC=NC=C3)C4=CC(=C(C=C4)Cl)O
Method in brief: as §1

[7] = compound: C1=CC=C2C(=C1)C3=NNC4=CC=CC(=C43)C2=O
Method in brief: as §1

[8] = compound: C1CCN(C1)C(=O)NC2=CC=CC(=C2)NC3=NC=C(C(=N3)NCCC4=CN=CN4)Br
Method in brief: as §1

[9] = compound: C1CN(CCC1(CC2=CC=C(C=C2)Cl)N)C3=NC=NC4=C3C=CN4
Method in brief: as §1

IRAK-1-4 Inhibitor I = compound: C1COCCN1CCN2C3=CC=CC=C3N=C2NC(=O)C4=CC(=CC=C4)[N+](=O)[O-] [IRAK-1-4 Inhibitor I]
Method in brief: as §1

ibrutinib = compound: C=CC(=O)N1CCC[C@@H](n2nc(-c3ccc(Oc4ccccc4)cc3)c3c(N)ncnc32)C1 [ibrutinib]
Method in brief: as §1

[10] = compound: CC(=O)c1cnc2ccc(-c3cc(Cl)c(O)c(Cl)c3)nc2c1N[C@H]1CC[C@H](CN(C)C)CC1
Method in brief: as §1

ralimetinib = compound: CC(C)(C)Cn1c(N)nc2ccc(-c3[nH]c(C(C)(C)C)nc3-c3ccc(F)cc3)nc21 [ralimetinib]
Method in brief: as §1

[11] = compound: CC(C)(O)CC(=O)NCCn1ccc2ncnc(Nc3ccc(Oc4cccc(C(F)(F)F)c4)c(Cl)c3)c21
Method in brief: as §1

[12] = compound: CC(C)C1=C2N=C(C=C(N2N=C1)NCC3=CC=CC=C3)NCCCCCCN
Method in brief: as §1

[13] = compound: CC(C)C[C@@H](C=O)NC(=O)[C@H](CC(C)C)NC(=O)[C@H](CC(C)C)NC(=O)OCc1ccccc1
Method in brief: as §1

pinometostat = compound: CC(C)N(C[C@H]1O[C@@H](n2cnc3c(N)ncnc32)[C@H](O)[C@@H]1O)[C@H]1C[C@@H](CCc2nc3cc(C(C)(C)C)ccc3[nH]2)C1 [pinometostat]
Method in brief: as §1

[14] = compound: CC1=C(C(CC(=O)N1)C2=CC=C(C=C2)C(F)(F)F)C(=O)NC3=C(C=C4C(=C3)C=NN4)F
Method in brief: as §1

[15] = compound: CC1=C(C2=C(C=C1)C(=O)C3=CC=CC=C3N2CCCN)C
Method in brief: as §1

Sequence of UniProt Q70SY1 (Q70SY1 whole entry, looked up): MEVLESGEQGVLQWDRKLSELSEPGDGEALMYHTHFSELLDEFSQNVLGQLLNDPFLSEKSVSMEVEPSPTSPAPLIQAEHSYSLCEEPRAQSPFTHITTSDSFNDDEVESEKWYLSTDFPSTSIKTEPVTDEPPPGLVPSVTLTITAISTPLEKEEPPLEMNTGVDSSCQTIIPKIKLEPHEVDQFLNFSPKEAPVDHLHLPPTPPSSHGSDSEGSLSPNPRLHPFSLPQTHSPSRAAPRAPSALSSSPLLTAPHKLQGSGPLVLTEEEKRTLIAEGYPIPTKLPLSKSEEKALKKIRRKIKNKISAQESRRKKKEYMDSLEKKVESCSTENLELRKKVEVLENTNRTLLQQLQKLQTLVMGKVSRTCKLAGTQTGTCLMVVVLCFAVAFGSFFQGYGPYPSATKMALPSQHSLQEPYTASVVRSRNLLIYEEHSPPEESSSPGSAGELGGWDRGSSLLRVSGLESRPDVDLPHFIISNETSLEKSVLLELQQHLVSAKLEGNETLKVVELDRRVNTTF
Sequence of UniProt Q5JTJ3 (Q5JTJ3 whole entry, looked up): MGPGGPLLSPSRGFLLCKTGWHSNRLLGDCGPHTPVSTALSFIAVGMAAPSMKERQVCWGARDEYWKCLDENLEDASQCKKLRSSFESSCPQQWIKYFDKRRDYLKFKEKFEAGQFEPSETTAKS
Sequence of UniProt Q8N1A6 (Q8N1A6 whole entry, looked up): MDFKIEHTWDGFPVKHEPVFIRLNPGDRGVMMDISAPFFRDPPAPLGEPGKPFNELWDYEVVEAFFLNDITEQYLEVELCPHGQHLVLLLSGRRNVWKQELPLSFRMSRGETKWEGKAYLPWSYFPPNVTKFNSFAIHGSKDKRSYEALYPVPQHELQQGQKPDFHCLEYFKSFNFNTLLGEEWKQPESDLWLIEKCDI
Sequence of UniProt Q5VT25 (Q5VT25 whole entry, looked up): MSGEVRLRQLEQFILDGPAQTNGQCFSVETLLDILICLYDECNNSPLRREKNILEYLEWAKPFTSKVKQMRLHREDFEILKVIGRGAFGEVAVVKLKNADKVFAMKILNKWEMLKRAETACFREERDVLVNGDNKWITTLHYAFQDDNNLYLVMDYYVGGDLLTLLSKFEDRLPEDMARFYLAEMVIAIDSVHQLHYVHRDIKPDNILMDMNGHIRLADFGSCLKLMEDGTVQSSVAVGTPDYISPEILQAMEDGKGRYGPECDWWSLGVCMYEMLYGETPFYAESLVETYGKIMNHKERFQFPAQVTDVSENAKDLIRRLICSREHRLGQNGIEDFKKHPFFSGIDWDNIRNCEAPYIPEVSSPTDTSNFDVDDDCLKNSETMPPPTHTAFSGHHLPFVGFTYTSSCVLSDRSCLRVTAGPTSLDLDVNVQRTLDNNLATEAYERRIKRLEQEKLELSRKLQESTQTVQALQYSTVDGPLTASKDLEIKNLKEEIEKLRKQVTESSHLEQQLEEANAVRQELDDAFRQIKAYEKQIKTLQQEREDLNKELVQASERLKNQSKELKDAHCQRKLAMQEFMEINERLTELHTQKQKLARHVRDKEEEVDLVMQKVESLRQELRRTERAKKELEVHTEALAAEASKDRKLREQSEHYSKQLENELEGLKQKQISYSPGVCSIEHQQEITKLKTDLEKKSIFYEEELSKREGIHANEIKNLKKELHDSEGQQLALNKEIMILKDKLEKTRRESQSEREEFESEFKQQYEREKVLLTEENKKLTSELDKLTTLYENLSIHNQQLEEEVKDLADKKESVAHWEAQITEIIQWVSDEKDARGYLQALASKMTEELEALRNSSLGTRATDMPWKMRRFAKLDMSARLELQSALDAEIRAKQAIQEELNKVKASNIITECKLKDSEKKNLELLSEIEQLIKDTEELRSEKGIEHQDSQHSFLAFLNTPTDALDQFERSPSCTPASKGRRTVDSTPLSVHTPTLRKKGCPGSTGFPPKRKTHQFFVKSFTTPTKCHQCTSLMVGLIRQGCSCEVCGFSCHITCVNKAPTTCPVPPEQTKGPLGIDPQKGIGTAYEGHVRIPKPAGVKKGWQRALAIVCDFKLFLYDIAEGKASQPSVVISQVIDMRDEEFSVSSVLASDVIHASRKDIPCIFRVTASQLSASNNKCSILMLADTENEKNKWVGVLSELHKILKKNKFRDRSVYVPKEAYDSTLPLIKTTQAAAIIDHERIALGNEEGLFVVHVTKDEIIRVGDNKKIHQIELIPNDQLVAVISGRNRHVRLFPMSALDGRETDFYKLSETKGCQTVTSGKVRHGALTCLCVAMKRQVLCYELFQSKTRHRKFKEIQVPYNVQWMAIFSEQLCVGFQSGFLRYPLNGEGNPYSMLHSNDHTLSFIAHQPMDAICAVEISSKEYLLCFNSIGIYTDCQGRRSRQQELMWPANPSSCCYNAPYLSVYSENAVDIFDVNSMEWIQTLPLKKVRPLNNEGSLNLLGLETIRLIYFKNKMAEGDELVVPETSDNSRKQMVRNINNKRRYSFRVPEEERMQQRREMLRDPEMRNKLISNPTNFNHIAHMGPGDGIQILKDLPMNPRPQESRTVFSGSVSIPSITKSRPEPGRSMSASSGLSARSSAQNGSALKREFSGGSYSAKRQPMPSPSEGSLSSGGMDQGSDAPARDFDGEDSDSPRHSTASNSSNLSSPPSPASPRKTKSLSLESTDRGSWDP
Sequence of UniProt P23786 (P23786 whole entry, looked up): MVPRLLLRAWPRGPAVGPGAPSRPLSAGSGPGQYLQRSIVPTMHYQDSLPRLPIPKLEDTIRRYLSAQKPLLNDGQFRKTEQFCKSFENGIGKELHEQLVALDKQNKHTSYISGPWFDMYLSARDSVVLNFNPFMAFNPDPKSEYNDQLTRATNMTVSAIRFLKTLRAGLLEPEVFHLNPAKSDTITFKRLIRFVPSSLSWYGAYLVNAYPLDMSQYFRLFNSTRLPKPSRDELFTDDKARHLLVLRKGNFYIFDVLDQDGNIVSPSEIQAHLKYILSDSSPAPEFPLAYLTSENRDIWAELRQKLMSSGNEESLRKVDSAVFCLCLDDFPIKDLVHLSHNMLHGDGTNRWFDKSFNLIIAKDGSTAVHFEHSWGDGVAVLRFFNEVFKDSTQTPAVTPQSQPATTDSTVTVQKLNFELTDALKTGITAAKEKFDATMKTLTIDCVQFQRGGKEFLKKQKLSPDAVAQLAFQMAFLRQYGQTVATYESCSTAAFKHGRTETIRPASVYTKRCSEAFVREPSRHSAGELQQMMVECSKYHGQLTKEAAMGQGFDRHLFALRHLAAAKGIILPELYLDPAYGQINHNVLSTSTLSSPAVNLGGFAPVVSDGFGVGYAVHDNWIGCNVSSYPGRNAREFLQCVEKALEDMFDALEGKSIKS
Sequence of UniProt O95628 (O95628 whole entry, looked up): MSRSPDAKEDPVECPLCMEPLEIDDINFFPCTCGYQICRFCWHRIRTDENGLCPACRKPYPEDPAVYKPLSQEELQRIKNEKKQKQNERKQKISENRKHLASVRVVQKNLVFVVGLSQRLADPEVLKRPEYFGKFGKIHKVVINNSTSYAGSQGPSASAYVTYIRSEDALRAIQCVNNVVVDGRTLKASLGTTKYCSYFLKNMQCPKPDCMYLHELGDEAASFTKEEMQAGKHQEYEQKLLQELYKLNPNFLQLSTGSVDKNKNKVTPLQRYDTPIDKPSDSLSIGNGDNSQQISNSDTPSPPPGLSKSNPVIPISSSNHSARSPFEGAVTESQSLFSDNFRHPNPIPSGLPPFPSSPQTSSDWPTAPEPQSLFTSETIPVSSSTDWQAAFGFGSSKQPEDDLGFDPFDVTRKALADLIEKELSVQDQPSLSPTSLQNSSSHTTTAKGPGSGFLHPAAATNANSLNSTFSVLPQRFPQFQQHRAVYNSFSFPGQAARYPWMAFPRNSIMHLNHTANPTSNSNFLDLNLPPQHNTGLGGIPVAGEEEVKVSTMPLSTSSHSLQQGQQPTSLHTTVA
Sequence of UniProt Q7KZN9 (Q7KZN9 whole entry, looked up): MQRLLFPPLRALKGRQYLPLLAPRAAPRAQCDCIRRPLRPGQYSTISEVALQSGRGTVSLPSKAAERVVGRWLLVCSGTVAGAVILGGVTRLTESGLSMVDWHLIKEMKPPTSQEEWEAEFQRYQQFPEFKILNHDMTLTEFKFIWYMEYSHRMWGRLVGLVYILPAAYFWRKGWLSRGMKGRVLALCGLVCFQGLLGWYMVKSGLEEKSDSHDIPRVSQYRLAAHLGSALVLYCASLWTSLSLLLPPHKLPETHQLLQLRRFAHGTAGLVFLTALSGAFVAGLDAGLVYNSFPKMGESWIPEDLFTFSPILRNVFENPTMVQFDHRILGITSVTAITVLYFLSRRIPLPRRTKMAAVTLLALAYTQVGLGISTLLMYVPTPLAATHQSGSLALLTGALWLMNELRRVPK
Sequence of UniProt Q6P5X5 (Q6P5X5 whole entry, looked up): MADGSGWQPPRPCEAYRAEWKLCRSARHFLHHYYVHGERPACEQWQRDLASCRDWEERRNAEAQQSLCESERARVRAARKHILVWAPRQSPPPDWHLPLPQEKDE
Sequence of UniProt Q5RI15 (Q5RI15 whole entry, looked up): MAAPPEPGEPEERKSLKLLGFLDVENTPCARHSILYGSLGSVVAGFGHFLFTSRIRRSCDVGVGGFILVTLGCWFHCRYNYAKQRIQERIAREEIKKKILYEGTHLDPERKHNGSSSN
Sequence of UniProt P42574 (P42574 whole entry, looked up): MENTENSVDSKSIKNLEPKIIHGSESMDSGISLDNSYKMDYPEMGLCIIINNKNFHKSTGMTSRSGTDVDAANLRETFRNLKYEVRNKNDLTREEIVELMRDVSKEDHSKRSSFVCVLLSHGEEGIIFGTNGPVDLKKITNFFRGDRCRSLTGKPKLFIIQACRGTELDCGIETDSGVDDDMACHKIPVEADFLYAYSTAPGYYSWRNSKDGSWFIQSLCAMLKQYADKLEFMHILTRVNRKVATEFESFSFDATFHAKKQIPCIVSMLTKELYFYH
Sequence of UniProt P61024 (P61024 whole entry, looked up): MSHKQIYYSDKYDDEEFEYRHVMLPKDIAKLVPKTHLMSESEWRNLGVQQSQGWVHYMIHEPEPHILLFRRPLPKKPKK

Row | Target | log2 fold change (erlotinib) | log2 fold change [1] | log2 fold change [2] | log2 fold change [3] | log2 fold change [4] | log2 fold change [5] | log2 fold change [6] | log2 fold change [7] | log2 fold change [8] | log2 fold change [9] | log2 fold change (IRAK-1-4 Inhibitor I) | log2 fold change (ibrutinib) | log2 fold change [10] | log2 fold change (ralimetinib) | log2 fold change [11] | log2 fold change [12] | log2 fold change [13] | log2 fold change (pinometostat) | log2 fold change [14] | log2 fold change [15]
1 | CNOT4 isoform 6 (UniProt O95628) | 0.004 | 0.06 | 0.026 | 0.014 | 0.03 | 0.003 | -0.007 | -0.043 | -0.011 | 0.044 | 0.044 | 0.016 | -0.062 | -0.048 | 0.002 | 0.038 | -0.019 | -0.025 | 0.018 | 0.051
2 | CDK9 isoform 2 (UniProt P50750) | 0.043 | -0.005 | -0.174 | 0.024 | -0.084 | 0.05 | 0.059 | -0.076 | -0.001 | -0.059 | -0.02 | -0.017 | 0.233 | -0.008 | 0 | -0.113 | 0.044 | 0.157 | -0.03 | -0.144
3 | C19orf53 (UniProt Q9UNZ5) | -0.161 | -0.216 | -0.52 | 0.079 | -0.129 | -0.011 | -0.024 | -0.028 | 0.053 | -0.176 | -0.136 | 0.031 | 0.12 | 0.201 | 0.043 | 0.013 | 0.126 | 0.32 | 0.079 | -0.546
4 | CRK (UniProt P46108) | -0.022 | 0.035 | -0.002 | -0.012 | -0.011 | 0.03 | -0.076 | 0.049 | 0.016 | 0.001 | -0.046 | -0.097 | -0.887 (active) | -0.013 | -0.007 | -0.003 | 0.032 | -0.037 | -0.011 | 0.07
5 | CKS1B (UniProt P61024) | -0.014 | 0 | 0.028 | -0.013 | 0.044 | 0.029 | 0.11 | -0.045 | -0.012 | 0.034 | -0.011 | -0.008 | -0.127 | 0.222 (active) | 0.001 | 0.027 | -0.031 | -0.044 | 0.036 | 0.054
6 | CASP3 (UniProt P42574) | -0.014 | -0.021 | 0.238 | 0.006 | -0.005 | -0.001 | 0.086 | 0.015 | -0.028 | 0.093 | 0.074 | 0.008 | 0 | -0.022 | 0.043 | 0.048 | 0.067 | -0.076 | 0.011 | 0.05
7 | CDC42BPA isoform 6 (UniProt Q5VT25) | -0.081 | 0.115 | -0.022 | 0.008 | -0.337 | -0.011 | 0.03 | 0.073 | -0.03 | -0.396 | -0.025 | -0.09 | -1.07 (active) | 0.094 | -0.02 | -0.193 | 0.043 | 0.029 | -0.192 | 0.132
8 | CPT2 (UniProt P23786) | -0.096 | -0.087 | 0.068 | 0.636 | 0.07 | 0.076 | 0.163 | 0.066 | 0.004 | 0.23 | 0.101 | 0.095 | 0.201 | -0.079 | -0.704 (active) | -0.488 | 0.16 | -0.145 | -0.051 | 0.256
9 | CAVIN1 (UniProt Q6NZI2) | -0.06 | -0.085 | -0.309 | 0.121 | -0.04 | -0.002 | 0.274 | 0.07 | 0.062 | -0.137 | -0.064 | -0.002 | 0.011 | 0.393 | 0 | -0.156 | -0.011 | 0.2 | 0.06 | -0.437 (active)
10 | CPSF1 (UniProt Q10570) | -0.004 | -0.057 | -0.108 | 0.039 | -0.012 | 0.02 | -0.062 | -0.045 | 0.041 | -0.037 | -0.006 | -0.007 | 0.064 | 0 | 0.036 | -0.009 | 0.075 | 0.142 | 0 | -0.093
11 | CREB3L2 (UniProt Q70SY1) | 0.424 | 0.104 | 0.057 | -0.264 | 0.113 | -0.174 | -0.1 | -0.045 | -0.206 | 0.173 | 0.055 | 0.168 | -0.108 | -0.01 | -0.08 | 0.322 | 0.607 | -0.193 | -0.058 | 0.074
12 | COA6 isoform 2 (UniProt Q5JTJ3) | 0.012 | 0.022 | 0.045 | 0.007 | 0.023 | 0.062 | -0.053 | -0.108 | 0.047 | 0.02 | 0.043 | 0.036 | 0.019 | -0.071 | 0.045 | 0.059 | -0.026 | -0.04 | 0.016 | -0.004
13 | COX20 isoform 2 (UniProt Q5RI15) | 0.037 | 0.013 | 0.072 | 0.008 | 0.057 | 0.016 | -0.092 | -0.061 | 0 | 0.03 | -0.019 | 0.043 | -0.022 | -0.055 | 0.016 | 0.006 | 0 | -0.018 | -0.018 | 0.019
14 | COX15 (UniProt Q7KZN9) | -0.01 | -0.008 | 0.067 | -0.008 | 0.03 | 0.145 | -0.009 | -0.019 | 0.01 | 0.057 | 0.022 | -0.04 | 0.027 | -0.03 | -0.036 | -0.04 | 0.001 | -0.022 | -0.004 | 0.008
15 | C4orf33 (UniProt Q8N1A6) | -0.026 | 0.023 | 0.052 | 0.138 | 0.072 | -0.287 (active) | -0.092 | 0.016 | 0.017 | 0.06 | 0.038 | 0.137 | -0.049 | -0.073 | 0.005 | -0.076 | 0.032 | 0 | -0.01 | -0.03
16 | C22orf39 (UniProt Q6P5X5) | -0.256 | -0.02 | -0.018 | 0.02 | -0.014 | 0.051 | -0.023 | -0.004 | 0.037 | 0.02 | 0.12 | 0.033 | -0.069 | -0.104 | 0.018 | -0.587 (active) | 0.126 | 0.035 | 0.014 | 0.213
